TGFb inhibitor – TGF-b pathway inhibition; Potency, µM (series often up to 46.1 µM), for inactives: at the highest dose activity, negative = inhibition, actives largely listed as inhibitors; AID 588855; 1.2% of 410,000 active; HepG2 CAGA-GFP TGF-b/SMAD3 reporter, GFP fluorescence, 18 h; TGF-beta stimulated, 500 pg/mL final; further: on the % scale 0 is the no-effect control and ±100 the full control effect; nearly all actives have a fitted effect of over 65% in size
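Read-out: total well GFP (ex488/em500-530) summed from mean per-cell fluorescence. Cells: HEPG2 CAGA-GFP, 1% FBS DMEM, 18 h at 37 degrees C with 500 pg/mL final TGF-beta. Unstimulated wells served as the full-inhibition control; stimulated DMSO wells = 0%.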
TDP1 cell noCPT – qHTS for Inhibitors of human tyrosyl-DNA phosphodiesterase 1 (TDP1): qHTS in cells in absence of CPT. Potency, µM (highest dose often 46.2 µM), for the others: top-dose activity change, negative = growth inhibition, actives largely listed as inhibitors. 15% of 420,000 active. DT40 Tdp1-/- hTDP1 cells, no CPT, ATP luminescence, 48 h; further: on the % scale 0 is the no-effect control and ±100 the full control effect; nearly all actives have a fitted effect of over 55% in size
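Readout: luminescence from CellTiter-Glo after 30 min in the dark at RT. Cells: DT40 Tdp1-/- with stable hTDP1, 400/well. Exposure: compounds alone, ≥48 hr, 37 °C.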
TDP1 cell CPT – growth inhibition of DT40 Tdp1-/-;hTDP1 cells with camptothecin (screen for TDP1 inhibitors); Potency, µM (doses to about 46.2 µM), for the others: at the top dose activity change, negative = growth inhibition, hits mostly inhibitors; 12% of 420,000 active; chicken DT40 Tdp1-/-;hTDP1 cells + 20 nM CPT, ATP luminescence, 48 h; further: on the % scale 0 is the no-effect control and ±100 the full control effect; nearly all actives have a fitted effect of over 55% in size
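Chicken DT40 Tdp1-/- cells complemented with human TDP1, 400 cells/well, exposed to compounds plus 20 nM camptothecin for at least 48 h at 37 C; viability read as ATP content by CellTiter-Glo luminescence.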
HT1080-NT tox – kills 2HG-producing HT-1080-NT fibrosarcoma cells | HT-1080-NT fibrosarcoma viability, CellTiter-Glo ATP luminescence, 48 h | Potency, µM (titrated, usually from 46.1 µM), for inactives: at the top dose activity, negative = less viability, usual class: cytotoxic | 1.6% of 360,000 active;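 further: NT is the 2HG producing partner of a matched IDH1 knockdown line; 0% = DMSO-treated cells and -100% = media-only wells without cells; nearly all actives have a fitted effect of over 55% in size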
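Compounds were tested in concentration-response format on HT-1080-NT cells for 48 hours at 37 degrees C. Cell viability came from CellTiter-Glo luminescence; curves were classified by r2, response magnitude and activity.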
HT1080 IDH1KD tx – toxicity to HT-1080 IDH1 knockdown cells (counter line) | 2% of 360,000 active | Potency, µM (doses to about 46.1 µM), for the others: at the top dose activity, negative = toxicity, hits mostly cytotoxic | AID 686971 | HT-1080 IDH1 knockdown viability, ATP luminescence, 48 h;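 further: 0% = DMSO wells and -100% = cell-free medium wells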
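Luminescent ATP read-out (CellTiter-Glo, 10 min at room temperature) after 48 h compound exposure at 37 °C gave viability of IDH1-knockdown HT-1080 cells. Activity was normalised to DMSO and cell-free wells, then fitted as concentration-response curves.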
HepG2 tox – kills HepG2 cells in TGF-b inhibitor counter-screen; HepG2 CAGA-GFP viability, ATP luminescence, 18 h; 0.76% of 410,000 active; Potency, µM (highest dose often 46.1 µM), inactives show at the highest dose activity change, negative = cytotoxicity, most hits filed as cytotoxic
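HepG2 CAGA-GFP cells (1000/well, DMEM with 1% FBS) received compound, then TGF-beta at 500 pg/mL final, and were incubated 18 hours at 37 degrees C. Viability was read by CellTiter-Glo luminescence. Media-only wells were set as complete cell-killing and DMSO as no toxicity.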
An asterisk follows results filed as active; ? = inconclusive; · = no result given; [ ] = another dose, or the depositor's remark. Compounds with a hit are over-represented: about 17% of the library has one in this group of screens. The call rests on the fitted dose curve; in most records, active means well fitted curve in the direction sought with a large enough effect; inconclusive means small, poorly fitted or top-dose-only effect, or another doubt; inactive means no such curve, though single readings can be large; an effect the other way counts as inactive or inconclusive. Potency means the concentration at half of the fitted maximal effect.

SMILES	TGFb inhibitor	TDP1 cell noCPT	TDP1 cell CPT	HT1080-NT tox	HT1080 IDH1KD tx	HepG2 tox
CC1(c2ccc3ccccc3c2)NC(=O)N(CC(=O)N2CCN(Cc3ccc(C#N)cc3)CC2)C1=O (stereo unspecified)	-12%	2.1µM*	3.3µM*	?	-22%	-31%
CCOC(=O)CSC1=NC(=O)/C(=C\c2ccc(OC(C)=O)cc2)S1	35%	2.9µM*	2.6µM*	?	?	-14%
COc1ccc(OC)c(CCNC(=O)c2cc3c(s2)-c2c(C)cccc2OC3)c1	-20%	7.3µM*	12µM*	·	·	-23%
CN(Cc1ccccc1)S(=O)(=O)c1ccc(Cl)c(C(=O)N2CCOCC2)c1	-14%	21µM*	18µM*	1%	-3%	-6%
CC(C)C(NC(=O)c1ccccc1NC(=O)c1ccccc1)C(=O)NCCCn1ccnc1 (stereo unspecified)	-6%	-6%	5%	-6%	6%	-65%
O=C(N[C@@H]1C/C=C\C[C@H](CC(=O)N(CCO)Cc2ccccc2)C(=O)NC[C@@H](c2ccccc2)OC1=O)OCC1c2ccccc2-c2ccccc21	7.9µM*	5.8µM*	6.5µM*	?	?	-66%
O=C(O)CCCc1ccc2ccc3cccc4ccc1c2c34	15%	6%	2%	-8%	-25%	3%
CN(C)S(=O)(=O)c1ccc(C(=O)Nc2ccccc2C(=O)NCCCN2CCOCC2)cc1	-3%	-2%	-13%	0%	-2%	-3%
CC1CCCN(C(=O)c2ccc(S(=O)(=O)N3CCC(c4nc5ccccc5s4)CC3)cc2)C1 (stereo unspecified)	-29%	6.5µM*	12µM*	?	-6%[9.24 µM]	-23%
CCCNC(=O)c1cn(CC)c2cc(N3CCN(C(=O)c4ccco4)CC3)c(F)cc2c1=O	-2%	21µM*	?	1%	0%	-18%
COc1ccc(/C=N/NC(=O)CCSc2nc3ccccc3s2)cc1	-4%	2.6µM*	5.8µM*	?	?	-21%
Cc1[nH]n(-c2nc(-c3cccc([N+](=O)[O-])c3)cs2)c(=O)c1C	-5%	21µM*	?	1%	8%	-31%
COCc1cc(=O)[nH]c(Nc2nc3ccccc3o2)n1	?	8.9µM*	10µM*	-28%	?	-32%
COC(=O)C1=C(C(=O)OC)SC(=C2C(=S)C(C)(C)N(C(=O)CC(C)C)c3ccccc32)S1	-28%	?	26µM*	-5%	-2%	-5%
COc1ccc(/C=N/n2cnc3c([nH]c4ccc(Br)cc43)c2=O)cc1CN1CCOCC1	-4%	?	16µM*	3%	1%	-13%
Cc1ccc(NS(=O)(=O)c2c(C)nc3sccn3c2=O)c(C)c1	-2%	-25%	-29%	0%	5%	-14%
CN(C)CCCNc1ncnc2c1cnn2Cc1ccccc1Cl	16%	-2%	4%	-6%	-4%	-10%
Cc1cc(S(=O)(=O)Nc2ccc(C(=O)NCC(c3ccco3)N3CCCCC3)cc2)ccc1F (stereo unspecified)	0%	-24%	-9%	0%	1%	-24%
COc1ccc(CCn2c(C)cc(C(=O)CSc3nc(N)cc(=O)[nH]3)c2C)cc1	-11%	12µM*	12µM*	?	-24%	-32%
CC(C)C[C@H](NC(=O)c1[nH]cnc1C(=O)Nc1ccc(Cl)cc1)C(=O)OC(C)(C)C	?	?	?	?	?	-55%
CCC(=O)N1CCc2cc(S(=O)(=O)NC(CC(C)C)C(=O)Nc3cccc(C)c3C)ccc21 (stereo unspecified)	-11%	-20%	-20%	·	·	-18%
Cc1cccc(-n2ncc3c(NCc4ccco4)ncnc32)c1	-1%	12µM*	13µM*	?	?	2%
Cc1ccc(S(=O)(=O)CCC(=O)N(Cc2nnc(-c3ccc(Cl)cc3)o2)C2CC2)cc1	0%	?	?	-3%	-1%	2%
FC(F)(F)c1ccc(Sc2n[nH]c(C(F)(F)F)n2)nc1	-13%	29µM*	?	-10%	-5%	-27%
COC(=O)C1=CN(CC2CCCO2)C=C(C(=O)OC)C1c1ccsc1 (stereo unspecified)	-3%	2%	12%	-4%	2%	12%
SMILES	TGFb inhibitor	TDP1 cell noCPT	TDP1 cell CPT	HT1080-NT tox	HT1080 IDH1KD tx	HepG2 tox
COc1cc2ncnc(NCc3ccc(C)cc3)c2cc1OC	-7%	23µM*	?	3%	-13%	-40%
C=CCc1ccc(OCCN2CCc3ccccc3C2)c(OC)c1	-18%	16µM*	?	-10%	-13%	-7%
Cc1ccc(NC(=O)N2CCN(c3nnc(C)c4c(C)n(-c5ccccc5)nc34)CC2)c(Cl)c1	-20%	-21%	-15%	·	·	-19%
CCCCCCCCCC(=O)N/N=C/c1ccc(C)s1	20%	?	?	-16%	-18%	-22%
CCNC(=S)Nc1ccc(Cl)cc1Cl	?	-11%	-7%	1%	-7%	-11%
Cc1c(NC(=O)C(F)(F)F)ccc2nc3c(=O)n(C)c(=O)n(C)c3nc12	16%	16µM*	?	·	·	-41%
COc1ccc(C(=O)N2C=Cc3ccccc3C2C(N)=O)cc1 (stereo unspecified)	-6%	?	?	-1%	1%	-8%
O=c1[nH]c2ccccc2cc1-c1nnn(-c2ccccc2)n1	-1%	?	16µM*	17%	9%	-12%
Cc1cc(C(=O)N/N=C/c2c3ccccc3cc3ccccc23)n[nH]1	?	9.2µM*	?	?	16µM*	-46%
COc1ccc(OC)c(C(=O)N2CCOc3ccc(C(C)(O)CN(C)C)cc3C2)c1 (stereo unspecified)	·	-11%	9%[9.04 µM]	·	·	·
COc1ccc(N2CCN(C(=O)c3cn(CC(C)C)c(=O)c4c3c3ccccc3n4C)CC2)cc1	?	23µM*	?	·	·	-27%
Cc1ccccc1Cn1c(SCc2ccc(C(=O)NCCc3ccccc3)cc2)nc2ccncc21	?	21µM*	21µM*	·	·	-14%
CC(=O)Nc1ccc2c(c1)C(C)(C)C(C)N2C (stereo unspecified)	-4%	?	16µM*	10%	14%	-18%
CC(=O)Nc1ccc(-c2csc(Nc3ccc(Cl)cn3)n2)cc1	?	?	?	-29%	?	-25%
CCN1C(=O)[C@H]2[C@@H](c3ccc(-c4ccccc4)cc3)N3CCC[C@@]3(C(=O)OC)[C@H]2C1=O	1%	18µM*	?	13%	14%	-7%
O=C(CCN1C(=O)/C(=C\c2ccccc2F)SC1=S)N1CCCCC1	-3%	2.9µM*	3.7µM*	-3%	0%	5%

Compound activity: PubChem, National Center for Advancing Translational Sciences (NCATS)
